Screening data from PubChem.
CF NFkB block = inhibitors of PAF-induced NF-kB signaling, primary screen, cell-based, GFP fluorescence, uHTS | KKLEB NF-kB-GFP reporter, GFP fluorescence overnight | inhibition, % at 5 µM | actives 0.86% (n = 360,000) | AID 588850, 2011;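 active means at least 50% inhibition at 5 µM, scaled per plate between neutral and stimulator controls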;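 further: PAF is a Pseudomonas aeruginosa culture filtrate used as stimulus; plate controls were PAF-stimulated DMSO wells for no effect and unstimulated DMSO wells for full effect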
KKLEB cytotox = cytotoxicity in KKLEB CF airway cells, primary screen, cytotoxicity control for CF NF-kB inhibitor project, cell-based, uHTS, fluorescence assay plates | AID 602141, 2011 | KKLEB CF airway cells viability, ATPlite luminescence, overnight; active compounds read low; cells stimulated with P. aeruginosa culture filtrate | activity change (cytotoxicity), % at 5 µM | actives 0.36% (n = 360,000);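 active means corrected activity change at or below -50% at 5 µM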
CHOP inh = inhibitors of CHOP promoter induction, primary screen, cell-based, unfolded protein response, luciferase reporter. CHO-K1 CHOP-promoter luciferase, tunicamycin-induced, 15-18 h. inhibition, % at 10 µM. actives 3.8% (n = 220,000);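 active means compounds that reduced the stress-induced luciferase reporter signal by more than about 70% of percent inhibition, limit read from the data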;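 further: 0% = tunicamycin plus vehicle and 100% = wells without tunicamycin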
Peg3 promoter = Peg3 promoter-driven luciferase inhibitors, primary screen, cell-based, HeLa, luciferase luminescence; HeLa PEG-Prom luciferase reporter, overnight; inhibition, % at 20 µM; actives 1.7% (n = 360,000); AID 588405, 2011;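 active means inhibition of at least 50% at 20 µM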
HIF-2a block = HIF-2a reporter inhibitors, primary screen, luminescence, 786-0 RCC cells | inhibition, % at 18.8 µM | 786-0 RCC cells HIF-2a reporter, luciferase luminescence, overnight | actives 0.72% (n = 360,000);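 active means inhibition of the luminescence signal of 40% or more relative to plate controls, in a single-dose primary screen at 18.75 µM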
TRPM1 prom inh = inhibitors of MITF-dependent TRPM1 promoter reporter, primary screen, cell-based, SK-MEL-5, single point, luciferase | SK-MEL-5 TRPM1 promoter luciferase, 24 h | inhibition, % at 12.5 µM | actives 0.83% (n = 330,000);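 active means mean inhibition across replicates of 60% or more, whatever share of single replicates reaches that level; inconclusive means some that reach 60%, reason not given; inactive means mean inhibition across replicates below 60%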
The depositor's hits bear a star; ? = inconclusive; / = no result shown. Sampled rows, rich in hits. Any-hit rate of the full collection: about 4.3%.

SMILES	CF NFkB block	KKLEB cytotox	CHOP inh	Peg3 promoter	HIF-2a block	TRPM1 prom inh
O=C1NCC(Nc2ccc(Br)cc2)C(=O)N1 (configuration not stated)	-8	18	/	4	-2	1
COc1ccc(C(=O)NNC(=O)CCn2nnc(-c3ccc(C)cc3)n2)cc1OC	-3	2	29	3	32	-2
Cc1ccc(/C=C2\Sc3ccccc3C2=O)s1	-27	4	70*	-161	-248	-12
COc1ccc(Sc2cc(C(F)(F)F)nc(-c3ccccn3)n2)cc1	0	-12	83*	11	-10	-5
COc1cc(C)ccc1S(=O)(=O)NC(=O)C1(C)CCN1C(=O)C1(c2ccc(Cl)cc2)CCC1 (configuration not stated)	1	-5	/	-8	13	/
Cc1ccc([C@@H]2C[C@H]3[C@@H](CN2S(=O)(=O)c2ccc(C)cc2)C(=O)C[C@@H](c2ccccc2)N3S(=O)(=O)c2ccc(C)cc2)cc1	-37	30	/	11	1	/
O=C1NC2c3c(Cl)sc(Cl)c3C(=O)C2O1 (configuration not stated)	3	-2	/	68*	32	4
COc1ccc(C(=O)N/N=C(\C)c2ccccn2)cc1OC	-85	-1	/	50	5	73*
COc1ccccc1-c1sc2cc3c(cc2c1-c1ccc(OCCN2CCCCC2)cc1)OCO3	25	-28	/	100*	22	-1
CC[C@]12c3[nH]c4cc(-c5ccco5)ccc4c3CCN1C(=O)[C@@H](CC(=O)NCc1cccc(C(F)(F)F)c1)C[C@@H]2C(=O)N1CCN(C(=O)c2ccco2)CC1	-1	12	/	11	-13	27
OC(CNCCc1ccc(C(F)(F)F)cc1)COC(c1ccccc1)c1ccccc1 (configuration not stated)	14	-16	/	111*	4	5
C(=N\NC1=Nc2cccc3cccc1c23)/c1ccccn1	51*	-26	66	-76	-214	-5
COc1ccc(NS(=O)(=O)c2ccc(F)c(F)c2F)cc1S(=O)(=O)N1CCOCC1	12	-11	/	-2	5	-7
Cc1[nH]nc(-c2cccnc2)c1N=NN(C)C	5	-16	/	71*	29	72*
CC(C)c1ccc(NC(=O)C2(C)Cc3c(-c4cccc(C(F)(F)F)c4)ccnc3O2)cc1 (configuration not stated)	-6	-11	/	21	20	/
CCN1CCN(S(=O)(=O)c2ccc(Cl)c(C(=O)N(C)Cc3cccs3)c2)CC1	7	-52*	/	3	8	-9
Cc1cccc(C)c1NC(=O)CSc1nc(COc2ccccc2)nc2ccccc12	7	-5	88*	3	1	7
COc1ccc(CC(N)c2csc(NC(=O)NCc3ccccc3)n2)cc1 (configuration not stated)	6	-11	/	22	4	/
COc1cc(C(=O)Nc2nc(-c3ccc(Cl)cc3)c(C)s2)ccc1OCC(=O)Nc1ccc(F)cc1	48	-58*	77*	35	-3	48
COc1cccc(Nc2nc3ccccc3n3nnnc23)c1	-6	-9	88*	-117	-215	-41
COc1ccc(CC(N)c2csc(NC(=O)c3cccs3)n2)cc1 (configuration not stated)	-8	-30	/	13	2	/
CCCCn1c(N)c(N(CCOC)C(=O)c2ccc(-n3c(C)ccc3C)cc2)c(=O)[nH]c1=O	-2	4	/	8	5	4
S=C(NCCSCc1ccc(Cl)c(Cl)c1)Nc1ccccc1	-5	0	/	24	26	3
COC(=O)C[C@@H]1OC[C@H](CO)N1S(=O)(=O)c1ccc(C)cc1	/	/	/	/	2	/
CSc1nnc(-c2ccncc2)n1/N=C/c1cn(-c2ccccc2)nc1-c1ccc(Cl)cc1	34	-6	35	-72	-20	-15
